{"source": "PubChem BioAssay AID1035475", "about": "(Broad Institute, 2014)", "note": "Results with a measured potency or affinity are listed apart. Records with an inconclusive call do not appear. Calls of active or inactive are those of the source.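 Rule for the calls: active = fluorescent signal drops by 40% or more, counted as a hit; inconclusive = no clear call, values can overlap the other calls; inactive = the rest, including any activity in the opposite direction.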"}
{"assay": "inhibitors of fibronectin matrix deposition, dose response, AH1F cells, Alexa488-FN fluorescence, cherry-picks (AID 1035475);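 note: AH1F fibroblasts incorporating labeled fibronectin into their extracellular matrix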", "details": "AH1F fibroblasts, overnight; series mostly up to 35 µM"}
{"smiles": "CCN(Cc1ccncc1)C(=O)c1ccc2c(c1)S(=O)(=O)c1ccccc1C2=O", "outcome": "inactive"}
{"smiles": "COC(=O)C[C@H]1CC[C@@H]2[C@@H](COc3ccc(NC(=O)Cc4cccs4)cc3C(=O)N2C)O1", "outcome": "inactive"}
{"smiles": "C[C@@H]1CN([C@H](C)CO)C(=O)c2cc(-c3ccccc3)cnc2O[C@H]1CN(C)C(=O)c1cccc(F)c1", "outcome": "inactive"}
{"smiles": "CO[C@H]1CN(C)C(=O)c2cc(NC(C)=O)ccc2OC[C@@H](C)N(C(=O)CN2CCOCC2)C[C@H]1C", "outcome": "inactive"}
{"smiles": "C[C@H](O)C#Cc1ccc2c(c1)O[C@H](CN(C)C)[C@@H](C)CN([C@@H](C)CO)S2(=O)=O", "outcome": "inactive"}
{"smiles": "CCc1ccc(NC(=O)CSc2nnc(-c3ccco3)o2)cc1", "outcome": "inactive"}
{"smiles": "C[C@H](O)C#Cc1ccc2c(c1)O[C@H](CN(C)C)[C@H](C)CN([C@@H](C)CO)S2(=O)=O", "outcome": "inactive"}
{"smiles": "CN1c2ccc(-c3ccccc3)cc2[C@@H]2[C@@H](CCN2C(=O)CN2CCOCC2)[C@H]1CO", "outcome": "inactive"}
{"smiles": "COc1ccccc1N(CC(=O)N(CC(C)C)CC(C)C)S(=O)(=O)c1cccs1", "outcome": "inactive"}
{"smiles": "CO[C@H]1CN(C)C(=O)c2ccc(NC(=O)Nc3ccc(Cl)c(Cl)c3)cc2OC[C@H](C)NC[C@H]1C", "outcome": "inactive"}
{"smiles": "O=C(Nc1ccc(Cl)cc1)N1C[C@H]2[C@@H](c3ccccc31)[C@H](CO)N2CC1CCCC1", "outcome": "inactive"}
{"smiles": "C[C@@H]1CN([C@H](C)CO)C(=O)c2cc(NC(=O)CCCN(C)C)ccc2O[C@@H]1CN(C)Cc1ccc(-c2ccccc2)cc1", "outcome": "inactive"}
{"smiles": "C[C@H]1CN([C@@H](C)CO)C(=O)c2cc(-c3ccccc3)cnc2O[C@H]1CN(C)Cc1ccccc1", "outcome": "inactive"}
{"smiles": "COCC(=O)Nc1ccc2c(c1)C(=O)N(C)[C@@H]1CC[C@H](CC(=O)NCc3ccccc3Cl)O[C@@H]1CO2", "outcome": "inactive"}
{"smiles": "CO[C@@H]1CN(C)C(=O)c2cc(NC(=O)Nc3ccc(Cl)c(Cl)c3)ccc2OC[C@H](C)NC[C@H]1C", "outcome": "inactive"}
{"smiles": "CCCc1cc(C(=O)OC)c(NC(=O)CCC(=O)O)s1", "outcome": "inactive"}
{"smiles": "COC(=O)c1c(NC(=O)CN2CCN(c3ccccc3Cl)CC2)sc(C)c1C", "outcome": "inactive"}
{"smiles": "C[C@@H]1CN([C@H](C)CO)C(=O)c2cc(NC(=O)C3CCCCC3)ccc2O[C@H]1CN(C)Cc1ccc(-c2ccccc2)cc1", "outcome": "inactive"}
{"smiles": "CC(C)NC(=O)N(C)C[C@H]1Oc2ccc(NC(=O)CCN3CCOCC3)cc2C(=O)N([C@H](C)CO)C[C@@H]1C", "outcome": "inactive"}
{"smiles": "O=S(=O)(c1cccc(F)c1)N1CC[C@@H]2[C@H]1c1cc(-c3cccc(F)c3)ccc1N[C@@H]2CO", "outcome": "inactive"}
{"smiles": "C[C@H]1CN([C@@H](C)CO)C(=O)c2cc(NC(=O)C3CCCCC3)ccc2O[C@H]1CN(C)Cc1ccc(-c2ccccc2)cc1", "outcome": "inactive"}
{"smiles": "Nc1nc(-c2cc3c(cc2Cl)OCCO3)cs1", "outcome": "inactive"}
{"smiles": "Cc1ccc(NC(=O)COC(=O)c2cc(Cl)ccc2[N+](=O)[O-])c(C)c1", "outcome": "inactive"}
{"smiles": "C=CCC[C@H](Cc1ccc(F)cc1)C(=O)OC[C@H](Cc1c[nH]c2ccccc12)NC(=O)[C@@H](CC=C)CC(=O)N[C@@H](CO)Cc1ccccc1", "outcome": "inactive"}
{"smiles": "C[C@@H]1CN([C@@H](C)CO)C(=O)c2cc(NC(=O)CCCN(C)C)ccc2O[C@@H]1CN(C)Cc1ccc(-c2ccccc2)cc1", "outcome": "inactive"}
{"smiles": "COC(=O)C[C@H]1CC[C@H]2[C@@H](COc3ccc(NC(=O)Cc4cccs4)cc3C(=O)N2C)O1", "outcome": "inactive"}
{"smiles": "C[C@@H]1CN([C@H](C)CO)C(=O)c2cc(NC(=O)CCCN(C)C)ccc2O[C@H]1CN(C)Cc1ccc(-c2ccccc2)cc1", "outcome": "inactive"}
{"smiles": "C[C@H](O)C#Cc1ccc2c(c1)O[C@@H](CN(C)C)[C@H](C)CN([C@@H](C)CO)S2(=O)=O", "outcome": "inactive"}
{"smiles": "N#C[C@@H]1[C@H](c2ccccc2C2=CCCCC2)[C@H](CO)N1S(=O)(=O)c1ccccc1", "outcome": "inactive"}
{"smiles": "O=S(=O)(c1ccccc1F)N1CC[C@@H]2[C@H]1c1cc(-c3cccc(F)c3)ccc1N[C@@H]2CO", "outcome": "inactive"}
{"smiles": "O=S(=O)(c1ccccc1F)N1CC[C@@H]2[C@H](CO)Nc3ccc(-c4cccc(F)c4)cc3[C@@H]21", "outcome": "inactive"}
{"smiles": "C[C@@H]1CN([C@@H](C)CO)C(=O)c2cc(-c3ccccc3)cnc2O[C@H]1CN(C)Cc1ccccc1", "outcome": "inactive"}
{"smiles": "COc1ccc([N+](=O)[O-])cc1NS(=O)(=O)c1ccc(C(=O)N2CCCC2)cc1", "outcome": "inactive"}
{"smiles": "OC(CNC1CCCc2ccccc21)COc1c(Cl)cccc1Cl", "note": "(stereo not given)", "outcome": "inactive"}
{"smiles": "C[C@H](O)C#Cc1ccc2c(c1)O[C@H](CN(C)C)[C@H](C)CN([C@H](C)CO)S2(=O)=O", "outcome": "inactive"}
